In the library only some 0.51% were active in any assay of this set; here they are far more common.
Epigenetic reg: Quantitative High-Throughput Screen for Regulators of Epigenetic Control. murine LDR cells, GFP reporter derepression, 30 h. AID 1865, 2009. Potency, µM (highest dose often 53.9 µM), inactives show at the highest dose GFP activation, actives largely listed as activators. hit rate 0.2% among 280,000; note: % of control where 0% means no effect; nearly all actives have a fitted effect of over 60% in size
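GFP-positive cell count by laser-scanning cytometry (objects 20–120 um) after 30 h, 37 C compound exposure of murine LDR cells; reporter is CMV-GFP integrated at a silenced locus, inducible by HDAC or DNMT inhibitors.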
PINK1 expr mod: A Quantitative High throughput Screen to Identify Chemical Modulators of PINK1 Expression; PINK1 immunofluorescence, high-content cytometry, 24 h; Potency, µM (titrated, usually from 76.6 µM), without a hit: top-dose activation (PINK1 increase), usual class: activators; hit rate 0.2% among 410,000; AID 624263, 2012; active = well fitted activation curve with a large enough effect; inconclusive = small, poorly fitted or top-dose-only effect; cell line not stated here; note: % of control where 0% means no effect; nearly all actives have a fitted effect of over 65% in size
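Fluorescence from anti-PINK1 antibody, together with nuclear and cell stains, was scanned on a laser-scanning cytometer. Before staining, stable-line cells were incubated 24 hours with compounds at 5 concentrations; primary antibody 12 h at 10 degrees C.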
Vif-APOBEC3G blk: qHTS for Inhibitors of Vif-A3G Interactions: qHTS; DNA dC->dU-editing enzyme APOBEC-3G (Homo sapiens), Q9HC16; Potency, µM (series often up to 46.1 µM), without a hit: top-dose activity, negative = active, usual class: inhibitors; HeLa A3G-eYFP + Vif (tagged APOBEC3G with the HIV-1 protein that degrades it), YFP fluorescence, overnight; hit rate 0.076% among 410,000; note: % is set by controls: 0 for no effect and ±100 for the full control effect; nearly all actives have a fitted effect of over 60% in size
Target sequence (Q9HC16 whole entry, looked up): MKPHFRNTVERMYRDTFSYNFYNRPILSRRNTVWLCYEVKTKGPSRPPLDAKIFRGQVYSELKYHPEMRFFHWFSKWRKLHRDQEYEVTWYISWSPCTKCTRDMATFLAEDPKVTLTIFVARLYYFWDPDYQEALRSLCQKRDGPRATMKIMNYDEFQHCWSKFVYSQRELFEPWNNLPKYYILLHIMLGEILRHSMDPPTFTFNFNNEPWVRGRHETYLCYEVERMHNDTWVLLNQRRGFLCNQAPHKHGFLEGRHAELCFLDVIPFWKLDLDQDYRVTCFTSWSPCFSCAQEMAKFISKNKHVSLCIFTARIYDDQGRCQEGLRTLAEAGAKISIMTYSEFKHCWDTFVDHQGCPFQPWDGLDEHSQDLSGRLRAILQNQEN
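HeLa cells stably expressing Vif and C-terminally eYFP-tagged A3G, seeded overnight at 37 deg C, then exposed to compound by pintool overnight at 37 deg C. Rise in yellow fluorescence (Ex 488/Em 500-530, Acumen) marks blocked Vif-driven A3G degradation.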
Vif-A3F inh: qHTS for Inhibitors of Vif-A3F Interactions: qHTS. Potency, µM (highest dose often 46.1 µM), inactives show top-dose activity, negative = active. hit rate 0.2% among 390,000. HeLa A3F-eYFP + Vif (tagged APOBEC3F with the HIV-1 protein that degrades it), YFP fluorescence increase; note: % of control where 0% means no effect; nearly all actives have a fitted effect of over 65% in size
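Fluorescence increase (Ex 488/Em 500-530) after overnight compound treatment at 37 deg C flags inhibition of Vif-driven A3F-eYFP loss in stable HeLa A3F-eYFP/Vif cells seeded overnight beforehand.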
The depositor's hits bear a star; [ ] = remark or other dose. Unless noted, calls come from the whole dose curve; as a rule, active = well fitted curve in the direction sought with a large enough effect; inconclusive = small, poorly fitted or top-dose-only effect, or another doubt; inactive = no such curve, though single readings can be large; an effect the other way counts as inactive or inconclusive. Potency is the fitted concentration of half-maximal effect.

COc1ccc(-n2c(SCC(=O)O)nnc2-c2ccc(NC(=O)c3ccccc3)cc2)cc1 was read as Epigenetic reg -2%, PINK1 expr mod -1%, Vif-APOBEC3G blk -4% and Vif-A3F inh 3%.
O=C1C(SC(F)(F)C(F)F)=C(C(F)(F)F)OC2C3C=CC(C3)C12 (stereo not drawn) was read as Epigenetic reg 0%, PINK1 expr mod 1%, Vif-APOBEC3G blk 2% and Vif-A3F inh -12%.
`Cc1ccc(Nc2nc3ccccc3c(=O)s2)cc1C` gave Epigenetic reg 6%, PINK1 expr mod 2%, Vif-APOBEC3G blk 2% and Vif-A3F inh 2%.
Screening O=S(=O)(Nc1nc2ccccc2nc1-[n+]1ccccc1)c1ccc(Cl)cc1 returned Epigenetic reg -1%, PINK1 expr mod 1%, Vif-APOBEC3G blk 1% and Vif-A3F inh -23%.
`C=CCNC(=S)N/N=C(\C)c1ccc(OC)cc1` gave Epigenetic reg inconclusive, PINK1 expr mod 1%, Vif-APOBEC3G blk 1% and Vif-A3F inh 10µM*.
Screening FC(F)(F)c1ccc(N2CCN(c3ncnc4c3nnn4Cc3ccccc3)CC2)nc1 returned Epigenetic reg -1%, PINK1 expr mod 11µM*, Vif-APOBEC3G blk 0% and Vif-A3F inh -3%.
`COc1ccc(C(NC(=O)C(C)C)c2ccc3cccnc3c2O)cc1` (stereo not drawn) gave Epigenetic reg 3.5µM*, PINK1 expr mod 1%, Vif-APOBEC3G blk -22% and Vif-A3F inh -5%.
Screening CCCCN(C)C1=CC2=CC(=C(C#N)C#N)CCC2CC1 (stereo not drawn) returned Epigenetic reg inconclusive, PINK1 expr mod 13µM*, Vif-APOBEC3G blk 3% and Vif-A3F inh -18%.
Cn1nc(C(=O)OCc2ccccc2F)c2ccccc2c1=O was read as Epigenetic reg 0%, PINK1 expr mod 2%, Vif-APOBEC3G blk 0% and Vif-A3F inh -9%.
Screening CCCCn1c(=O)[nH]c2nc3cc(N)ccc3nc2c1=O returned Epigenetic reg 0%, PINK1 expr mod -1%, Vif-APOBEC3G blk 11% and Vif-A3F inh -12%.
For CCc1ccc(NC(=O)/C(C#N)=C/c2cc3ccc(C)cc3nc2N2CCOCC2)cc1 the results were Epigenetic reg inconclusive, PINK1 expr mod inconclusive, Vif-APOBEC3G blk -14% and Vif-A3F inh 7.9µM*.
For Cc1onc(-c2c(F)cccc2Cl)c1C(=O)Nc1cc(S(=O)(=O)N2CCCCC2)ccc1O the results were PINK1 expr mod 16µM*, Vif-APOBEC3G blk -3% and Vif-A3F inh 1%.
CN(c1ccccc1)S(=O)(=O)CS(=O)(=O)N(C)c1ccccc1 was read as PINK1 expr mod -1%, Vif-APOBEC3G blk 1% and Vif-A3F inh 9%.
Screening CCN(CC)CCCn1c(SCC(=O)NCC2CCCO2)nc2ccccc2c1=O (stereo not drawn) returned PINK1 expr mod -3%, Vif-APOBEC3G blk -2% and Vif-A3F inh 2%.
For Cc1cccn2c(=O)c3cc(C#N)c(=NC(=O)c4cccs4)n(CCCOC(C)C)c3nc12 the results were Epigenetic reg inconclusive, PINK1 expr mod 1%, Vif-APOBEC3G blk -8% and Vif-A3F inh 25µM*.
Cc1c(C(=O)N2CCCC2)sc2ncnc(NCCN(C)C)c12 was read as PINK1 expr mod 1%.
For CCCCn1c(SCC(=O)NCCCOC)nc2c(sc3ccccc32)c1=O the results were Epigenetic reg 0%, PINK1 expr mod 0%, Vif-APOBEC3G blk 6% and Vif-A3F inh 0%.
Screening Cn1c(=O)c(/C=C/c2ccc(F)cc2)nc2ccccc21 returned Epigenetic reg 3%, PINK1 expr mod 2%, Vif-APOBEC3G blk -17% and Vif-A3F inh inconclusive.
`Cc1ccc(N2C(=O)CSCC2=O)cc1` gave Epigenetic reg 0%, PINK1 expr mod 1%, Vif-APOBEC3G blk -2% and Vif-A3F inh 1%.
For CS(=O)(=O)Nc1ccc(C2=NN(S(=O)(=O)c3ccccc3)C(c3cccs3)C2)cc1 (stereo not drawn) the results were Epigenetic reg 6%, PINK1 expr mod 11%, Vif-APOBEC3G blk inconclusive and Vif-A3F inh 22µM*.
Cn1c(=O)c2c(nc(SCC(=O)N3c4ccccc4CCc4ccccc43)n2C)n(C)c1=O was read as Epigenetic reg 0%, PINK1 expr mod 10µM*, Vif-APOBEC3G blk 1% and Vif-A3F inh -7%.
`COc1ccc(C2=CC3=C(Br)C(=O)C(C)(OC(=O)c4ccc(Cl)nc4)C(=O)C3=CO2)cc1` (stereo not drawn) gave Epigenetic reg -1%, PINK1 expr mod 14µM*, Vif-APOBEC3G blk 0% and Vif-A3F inh -3%.
`COc1ccc(Cc2c(-c3ccccc3)nc3ccc(Br)cn23)c(C)c1` gave PINK1 expr mod 32µM* and Vif-APOBEC3G blk -27%.
COc1ccc(N/C=C\C(=O)c2ccc(Br)cc2)cc1OC was read as Epigenetic reg inconclusive, PINK1 expr mod 40µM*, Vif-APOBEC3G blk -29% and Vif-A3F inh 32µM*.
CCOC(=O)Cn1c(=O)c(-c2cc(Br)ccc2N)nc2ccccc21 was read as Epigenetic reg inconclusive, PINK1 expr mod inconclusive, Vif-APOBEC3G blk -23% and Vif-A3F inh 11µM*.
For Nc1ccc2nc3c(=O)n(CCc4ccccc4)c(=O)[nH]c3nc2c1 the results were Epigenetic reg 6%, PINK1 expr mod 1%, Vif-APOBEC3G blk inconclusive and Vif-A3F inh inconclusive.
CC(C)N(C(=S)Nc1cccc(C(F)(F)F)c1)C(C)c1ccccn1 (stereo not drawn) was read as Epigenetic reg 0%, PINK1 expr mod 32µM*, Vif-APOBEC3G blk -3% and Vif-A3F inh -5%.
Cc1ccc(CNC(=O)c2cccc3c2C(=O)c2ccc(N4CCCCC4)cc2S3(=O)=O)cc1 was read as PINK1 expr mod 1%, Vif-APOBEC3G blk inconclusive and Vif-A3F inh 22µM*.
COc1cc(N2CCCC2)c(OC)cc1/C=C1/NC(=S)NC1=O was read as Epigenetic reg 16µM*, PINK1 expr mod inconclusive, Vif-APOBEC3G blk inconclusive and Vif-A3F inh inconclusive.
`O=C(c1ccc(F)cc1)c1cc2ccc(O)cc2oc1=O` gave PINK1 expr mod 2%, Vif-APOBEC3G blk 3% and Vif-A3F inh 0%.
`Nc1nc(SCc2ccc3c(c2)OCCO3)n[nH]1` gave Epigenetic reg 0%, PINK1 expr mod 1%, Vif-APOBEC3G blk -1% and Vif-A3F inh -5%.
CCN(CC(=O)Nc1c(F)cccc1F)C(=O)CN1C(=O)C2CCCCC2C1=O (stereo not drawn) was read as PINK1 expr mod -1%, Vif-APOBEC3G blk -1% and Vif-A3F inh 3%.
`c1ccc2sc(N3CCN(Cc4ccc5c(c4)OCO5)CC3)nc2c1` gave Epigenetic reg 1%.

High-throughput results from PubChem.
